In the supplement of paper PMC13380429:

Tested on: Vero E6 infected with SARS-CoV-2
Experiment: inhibition of SARS-CoV-2 cytopathic effect; higher = more antiviral protection, active = above 15
Settings: 48 h

Measured: inhibition of SARS-CoV-2 cytopathic effect

OCc1cc([C@@H](O)CNCCCCCCOCCOCc2c(Cl)cccc2Cl)ccc1O [vilanterol]
inactive: 1 nM -1.65% | 8.33 nM -1.28% | 100 nM 0.86% | 833.33 nM -0.19% | 10000 nM -2.68%

COC(=O)[C@@H]1CC2=CC(=O)CC[C@]2(C)[C@@]23O[C@@H]2C[C@@]2(C)[C@@H](CC[C@@]24CCC(=O)O4)[C@H]13 [eplerenone]
inactive: 1 nM 0.06% | 8.33 nM 2.8% | 100 nM 0.3% | 833.33 nM 1.53% | 10000 nM 0.25%

CN1c2ccccc2C(=O)N2CCc3c([nH]c4ccccc34)C21 (stereo in doubt) [evodiamine]
inactive: 1 nM 0.51% | 8.33 nM 2.11% | 100 nM 2.14% | 833.33 nM 4.34% | 10000 nM 2.33%

CC(C)(C=O)Cc1cc(C(C)(C)C)c(O)c(C(C)(C)C)c1
inactive: 1 nM 3.54% | 8.33 nM 2.95% | 100 nM 2.75% | 833.33 nM 2.01% | 10000 nM 1.01%

COc1cccc(N2CCN(C3=Nc4c(F)cccc4[C@H](CC(=O)O)N3c3cc(C(F)(F)F)ccc3OC)CC2)c1 [letermovir]
inactive: 1 nM -1.18% | 8.33 nM 0.62% | 100 nM 0.16% | 833.33 nM 0.96% | 10000 nM 1.82%

Cn1cc(-c2ccc3nnc(C(F)(F)c4ccc5ncccc5c4)n3n2)cn1
inactive: 1 nM 0.45% | 8.33 nM 2.96% | 100 nM 4.23% | 833.33 nM 0.5% | 10000 nM 6.76%

CCOC(=O)C1=C[C@@H](OC(CC)CC)[C@H](NC(C)=O)[C@@H](N)C1 [oseltamivir-phosphate]
inactive: 1 nM -2.66% | 8.33 nM -6.65% | 100 nM -4.22% | 833.33 nM -6.18% | 10000 nM 0.67%
